# Screening data: PubChem, National Center for Advancing Translational Sciences (NCATS)
# IL-1B inflam inh – qHTS for Inhibitors of Inflammasome Signaling: IL-1-beta AlphaLISA Primary Screen; THP-1 LPS/ATP IL-1B secretion, AlphaLISA, 16 h; hits give low values; actives 4.7% (n = 360,000); activity change, % at 57.5 µM; AID 743279, 2014; in the data active means activity change below about -50%; inconclusive means mostly about -30% to -49%; further: on the % scale 0 is the no-effect control and ±100 the full control effect
#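 Secreted IL-1B measured by AlphaLISA bead assay after 16 h compound exposure of THP-1 cells; compounds (final up to 57.5 uM) added 1 h before LPS (250 ng/mL) and ATP (1.25 mM) stimulation; lower signal means less secretion.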
# HepG2 viability – qHTS for Inhibitors of TGF-b: Cytotox Counterscreen. Potency, µM (series often up to 46.1 µM), inactives show at the top dose activity change, negative = cytotoxicity, usual class: cytotoxic. actives 0.76% (n = 410,000). HepG2 CAGA-GFP viability, ATP luminescence, 18 h. AID 588856, 2011; further: potency means the concentration at half of the fitted maximal effect
#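 CellTiter-Glo luminescence gave cytotoxicity after 18 hours at 37 degrees C. The cells were HepG2 CAGA-GFP in 1% FBS DMEM, stimulated with 500 pg/mL TGF-beta after compound addition. %Activity was normalised to no-cell wells (complete cell-killing) and DMSO (no toxicity), and curves were fitted and classified.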
# TDP1 cell CPT – qHTS for Inhibitors of human tyrosyl-DNA phosphodiesterase 1 (TDP1): qHTS in cells in presence of CPT. Potency, µM (doses to about 46.2 µM), for the others: at the top dose activity change, negative = growth inhibition, actives largely listed as inhibitors. chicken DT40 Tdp1-/-;hTDP1 cells + 20 nM CPT, ATP luminescence, 48 h. actives 12% (n = 420,000). AID 686979, 2013; further: potency means the concentration at half of the fitted maximal effect; on the % scale 0 is the no-effect control and ±100 the full control effect; nearly all actives have a fitted effect of over 55% in size
#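 Chicken DT40 Tdp1-/- cells stably complemented with human TDP1 were seeded at 400 cells/well in medium containing 20 nM camptothecin, exposed to pin-transferred compounds, and grown at 37 °C for at least 48 hr. Viability was read as ATP luminescence.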
# TGFb SMAD3 inh – qHTS for Inhibitors of TGF-b | HepG2 CAGA-GFP TGF-b/SMAD3 reporter, GFP fluorescence, 18 h; TGF-beta stimulated, 500 pg/mL final | Potency, µM (top dose mostly 46.1 µM), for inactives: top-dose activity, negative = inhibition, most hits filed as inhibitors | actives 1.2% (n = 410,000); further: potency means the concentration at half of the fitted maximal effect; on the % scale 0 is the no-effect control and ±100 the full control effect; nearly all actives have a fitted effect of over 65% in size
#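 GFP signal (ex488/em500-530) from TGF-beta-stimulated HEPG2 CAGA-GFP cells, 500 pg/mL final, 18 h at 37 degrees C in DMEM plus 1% FBS, normalized to unstimulated and DMSO-stimulated controls.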
# TDP1 block – qHTS Assay for Inhibitors of Tyrosyl-DNA Phosphodiesterase (TDP1). recombinant TDP1, AlphaScreen DNA substrate cleavage. Potency, µM (series often up to 130 µM), inactives show at the top dose activity change, negative = inhibition, actives largely listed as inhibitors. actives 0.28% (n = 350,000). AID 485290, 2010; further: potency means the concentration at half of the fitted maximal effect; on the % scale 0 is the no-effect control and ±100 the full control effect; nearly all actives have a fitted effect of over 40% in size
# Target sequence (Q9NUW8 whole entry, looked up): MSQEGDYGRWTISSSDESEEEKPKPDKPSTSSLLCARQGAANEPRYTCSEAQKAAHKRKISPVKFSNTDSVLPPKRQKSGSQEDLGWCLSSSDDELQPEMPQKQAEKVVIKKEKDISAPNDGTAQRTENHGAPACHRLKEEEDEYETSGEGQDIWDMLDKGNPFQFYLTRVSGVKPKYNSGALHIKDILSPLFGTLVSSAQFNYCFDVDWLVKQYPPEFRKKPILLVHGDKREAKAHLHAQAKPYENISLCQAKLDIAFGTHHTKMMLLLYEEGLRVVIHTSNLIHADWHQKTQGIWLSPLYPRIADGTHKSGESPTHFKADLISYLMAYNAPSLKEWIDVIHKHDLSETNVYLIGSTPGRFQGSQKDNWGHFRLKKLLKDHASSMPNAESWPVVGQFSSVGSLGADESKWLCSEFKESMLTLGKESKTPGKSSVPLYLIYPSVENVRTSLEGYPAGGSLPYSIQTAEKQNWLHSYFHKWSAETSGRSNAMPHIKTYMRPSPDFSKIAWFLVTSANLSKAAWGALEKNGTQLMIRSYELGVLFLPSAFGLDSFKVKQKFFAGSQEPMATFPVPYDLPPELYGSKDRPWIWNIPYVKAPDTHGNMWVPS
#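 Compounds were preincubated with Tdp1 (1 nM final) for 15 min at room temperature before substrate (15 nM final) started a 5 min reaction; beads (10 ug/ml final) were then added for 10 min before AlphaScreen detection.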
# DT40 TDP1 no CPT – qHTS for Inhibitors of human tyrosyl-DNA phosphodiesterase 1 (TDP1): qHTS in cells in absence of CPT; DT40 Tdp1-/- hTDP1 cells, no CPT, ATP luminescence, 48 h; actives 15% (n = 420,000); AID 686978, 2013; Potency, µM (series often up to 46.2 µM), for the others: at the highest dose activity change, negative = growth inhibition, actives largely listed as inhibitors; further: potency means the concentration at half of the fitted maximal effect; on the % scale 0 is the no-effect control and ±100 the full control effect; nearly all actives have a fitted effect of over 55% in size
#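 Readout: luminescence from CellTiter-Glo after 30 min in the dark at RT. Cells: DT40 Tdp1-/- with stable hTDP1, 400/well. Exposure: compounds alone, ≥48 hr, 37 °C.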
# * = called active by the depositor; ? = inconclusive; . = no result given; [ ] = remark or other dose. Sampled rows, rich in hits. Any-hit rate of the full collection: about 18%. Unless noted, the call rests on the fitted dose curve; in most records, active means well fitted curve in the direction sought with a large enough effect; inconclusive means small, poorly fitted or top-dose-only effect, or another doubt; inactive means no such curve, though single readings can be large; an effect the other way counts as inactive or inconclusive.
SMILES,IL-1B inflam inh,HepG2 viability,TDP1 cell CPT,TGFb SMAD3 inh,TDP1 block,DT40 TDP1 no CPT
O=C(COC(=O)c1cc(Cl)ccc1O)NCC1CCCO1 (stereo unspecified),1.4,0.6%,-7.8%,2.8%,-4.0%[0.505 µM],-13.6%
Cc1ccc(NC(=O)C(=O)NCC2CCCN2S(=O)(=O)c2cccs2)c(C)c1 (stereo unspecified),-10.2,-16.2%,18.4µM*,-15.7%,-5.1%,?
O=C(COC(=O)c1nc(Cl)c(Cl)c(Cl)c1Cl)c1ccc[nH]1,-102.6*,-36.4%,?,0.6%,.,?
Cc1ccc2nc(C)c3c(c2c1)N(c1ccc(F)cc1)CC3,.,-36.0%,10.3µM*,-34.2%,.,?
COc1ccc(N2C(=O)C(C)(C)C2c2c(O)ccc3ccccc23)cc1 (stereo unspecified),-25.6,-23.4%,20.6µM*,?,.,16.4µM*
COC(=O)c1ccc(CNC(=O)c2ccc(OC)c(S(=O)(=O)NC3CCCC3)c2)cc1,0.0,8.6%,-3.7%,4.5%,-0.3%,-1.7%
CC1(CC(=O)NNC(=O)Nc2ccccc2)OCCCO1,-24.5,-8.1%,2.5%,-6.2%,2.6%,-3.9%
CC(C)C(NC(=O)c1ccccc1)c1nnc(SCC(=O)NC2CCCC2)n1C (stereo unspecified),-1.1,-1.0%,-1.7%,1.2%,10.6%,-39.6%
Cc1nnc(N2CCCC(C(=O)NCc3ccccc3F)C2)c2nn(-c3ccccc3)c(C)c12 (stereo unspecified),4.5,0.2%,?,14.3%,3.2%,0.9%
Cc1cccc(CN2CCN(C3CN(Cc4cn(Cc5cccc(Cl)c5)nn4)S(=O)(=O)C3)CC2)c1 (stereo unspecified),4.2,.,18.4µM*,.,.,14.6µM*
CCOc1ccccc1NC(=O)CSc1nc2cc(O)ccc2c(=O)n1-c1ccc(OC)c(OC)c1,33.6,-65.6%,18.4µM*,?,.,?
CCN1CCN(c2ncc3c(n2)CCN(Cc2ccc(Br)s2)C3)CC1,.,-18.3%,13µM*,63.1%,8.8%,10.3µM*
O=[N+]([O-])c1ccccc1NCCNS(=O)(=O)c1ccc(Cl)cc1,-13.8,-16.0%,-10.4%,4.1%,0.0%,-25.4%
CN(C(=S)Nc1ccc(F)cc1)C(c1ccccc1)c1ccccc1,-16.7,-37.5%,?,?,.,?
Cc1cc(NC(=O)C2CCCN(S(=O)(=O)c3ccc(Br)s3)C2)ccc1Br (stereo unspecified),.,-17.1%,?,?,2.5%,13µM*
O=C(O)c1ccc(-c2ccccc2Cl)o1,-6.1,-4.6%,-12.0%,25.1%,3.8%,-16.8%
O=C(CCCN1C(=O)/C(=C/c2ccccc2Cl)SC1=S)NNC(=O)c1ccccc1,-102.4*,4.6%,18.4µM*,?,0.0%,16.4µM*
COc1cccc(C(=O)C2CCCN(Cc3cn(CC(N)=O)c4ccccc34)C2)c1 (stereo unspecified),?,-23.2%,-4.8%,-3.8%,7.3%,?
CCn1c2ccccc2c2cc(NC(=O)COc3ccc(OC)cc3)ccc21,-29.6,3.8%,?,-7.8%,7.9%,?
CCCC[C@@H](C)/C=C(C)/C=C(\C)C(=O)NC1=C[C@@](O)(/C=C/C=C/C=C/C(=O)NC2=C(O)CCC2=O)[C@@H]2O[C@@H]2C1=O,.,.,.,.,-1.6%,.
Cc1cc(C)cc(NC(=O)Cn2c(C)cc(C)c(C#N)c2=O)c1,.,3.2%,5.9%,-0.4%,-3.8%,-15.1%
O=C(Cc1cccc2ccccc12)Nc1ccc(O)cc1C(=O)O,3.4,17.0%,3.2%,-8.9%,8.9%,-4.1%
Cn1nc(C(=O)NCCc2ccc(S(N)(=O)=O)cc2)c2c1-c1ccccc1S(=O)(=O)C2,0.0,4.9%,1.3%,9.7%,0.7%,5.1%
CCC(C)c1ccc(NC(=O)C2CC3CCC2C3)cc1 (stereo unspecified),-55.3*,-13.0%,?,4.6%,.,25.9µM*
CCSc1nccc(-c2nn(-c3ccc(C)cc3)ccc2=O)n1,-3.3,-16.8%,6.51µM*,-6.0%,2.3%,6.51µM*
SMILES,IL-1B inflam inh,HepG2 viability,TDP1 cell CPT,TGFb SMAD3 inh,TDP1 block,DT40 TDP1 no CPT
COc1cc(-c2nc(-c3ccc4c(c3)-c3ccccc3S4(=O)=O)c(-c3ccccc3)[nH]2)cc(OC)c1OC,-4.9,-4.6%,18.4µM*,?,7.0%,7.31µM*
CCC(=O)N1CCCc2cc(S(=O)(=O)N3CCC(C(=O)Nc4ccc(C#N)cc4)CC3)ccc21,.,-0.6%,18.4µM*,4.6%,0.0%,?
O=C(NN=Cc1cccc2ccccc12)C(=O)NN=Cc1cccc2ccccc12,-20.0,3.1%,?,-8.6%,.,14.6µM*
Cc1ccc(N2N=C(c3ccc(F)cc3)CC2c2ccco2)cc1 (stereo unspecified),8.9,-24.6%,18.4µM*,-21.6%,.,?
COc1ccc(OCC(=O)N2CCN(C(=O)c3cccc(OC)c3)CC2)cc1,.,-32.3%,.,3.0%,.,.
Cc1ccc(-c2nc3sc(C(N)=O)c(N)c3c3c2CCCC3)cc1,-2.3,-4.0%,?,?,-0.6%,?
COc1ccc(C(=O)c2sc3nc4c(c(C(F)(F)F)c3c2N)CN(C(C)=O)CC4)cc1OC,.,-23.4%,18.4µM*,18.5%,0.6%,16.4µM*
CC(=O)N1c2ccc(S(=O)(=O)NCc3ccccc3Cl)cc2CC1C (stereo unspecified),19.1,4.1%,?,?,1.4%,7.31µM*
CC(C)Cn1c(=O)c2sccc2n2c(CCCC(=O)NCc3ccccc3Cl)nnc12,.,0.6%,-10.8%,-3.4%,5.1%,-19.5%
Cc1cc(C)c(NC(=O)CS(=O)CC(=O)Nc2ccc(N3CCOCC3)cc2)c(C)c1 (stereo unspecified),18.3,7.1%,1.7%,-1.6%,8.0%,-13.3%
O=C1CC(c2cccnc2)c2cc3c(cc2N1)OCCO3 (stereo unspecified),5.2,2.4%,1.4%,21.7%,2.2%,-13.8%
